Data: PubChem BioAssay (NCI)
This is part of a sample that, as a whole, favours compounds with a hit. Of some 83,000 tested, about 20% had one in any assay.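 Growth was measured after 48 h exposure to one concentration of compound in 96-well plates. Values under 10 count as active.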 Values without a mark were called inactive. Calls of active or inactive are those of the source.

What was measured:
Test in all cases: NCI-60 one-dose screen, 48 h (100 = growth as untreated, 0 = no growth, -100 = all killed)
Conditions in all cases: 10 µM unless noted
HCT-15 colon = test system: HCT-15 colon
HT29 colon = test system: HT29 colon
SNB-75 CNS = test system: SNB-75 CNS
SNB-19 CNS = test system: SNB-19 CNS
U251 CNS = test system: U251 CNS
PC-3 prostate = test system: PC-3 prostate
SK-MEL-5 melanoma = test system: SK-MEL-5 melanoma
UACC-62 melanoma = test system: UACC-62 melanoma
LOX IMVI melanoma = test system: LOX IMVI melanoma
SK-MEL-28 melanoma = test system: SK-MEL-28 melanoma

Compound	growth (HCT-15 colon)	growth (HT29 colon)	growth (SNB-75 CNS)	growth (SNB-19 CNS) [%]	growth (U251 CNS)	growth (PC-3 prostate)	growth (SK-MEL-5 melanoma)	growth (UACC-62 melanoma)	growth (LOX IMVI melanoma)	growth (SK-MEL-28 melanoma)
CC1CN(S(=O)(=O)c2oc(-c3ccc(Cl)cc3)nc2C#N)CC(C)O1 (stereo not given)	-26.5% (active)	58.5%	91.1%	97.5	89.6%	90.2%	92.7%	96.7%	8.2% (active)	97.9%
CC(C)COc1nc2c(c(=O)n(C)c(=O)n2C)n1C	97%	99.8%	82.4%	99.9	101%	102%	86.7%	93.8%	105%	106%
Fc1cccc(Oc2ccc(Nc3ncnc4ccc(OCCCN5CCOCC5)cc34)cc2Cl)c1	10.8%	18.2%	77.2%	63.3	47.4%	63.8%	32.3%	71.6%	21.6%	68.4%
CN(/C(N)=N/N=C/c1c2ccccc2cc2ccccc12)C1CCCCC1	25.5%	17.9%	57.2%	71.5	48.3%	36.7%	12.1%	47.6%	31.3%	48.8%
C=CCn1c(C)nc2ccc(Nc3nc(Nc4ccc5nc(C)n(CC=C)c5c4)c4ccccc4n3)cc21	-51.7% (active)	-96.7% (active)	-95.2% (active)	30.6	-94.2% (active)	-47.8% (active)	-94.2% (active)	-87% (active)	-88.6% (active)	-96% (active)
c1ccc2cc(C[n+]3ccn(CCCCCCCCCCn4cc[n+](Cc5ccc6ccccc6c5)c4)c3)ccc2c1	50.5%	-32.5% (active)	-1.15% (active)	22.8	11.7%	7.04% (active)	-56.4% (active)	16.9%	-53.9% (active)	20.6%
O=C1c2ccccc2-c2c1c1c(=O)[nH]c3ccccc3c1n2Cc1ccccc1	84.5%	75.6%	70.8%	68.7	68.6%	74%	60.6%	53.8%	82.7%	85.7%
CNc1nnc2n(-c3ccccc3)c(=O)c3cnn(-c4ccccc4)c3n12	76.2%	51.3%	73.1%	110	71.4%	62.7%	100%	95.4%	82.6%	103%
O=C(NCCCl)Nc1ncccc1OCc1ccccc1	95%	94.5%	103%	103	110%	99%	95.9%	92.5%	102%	108%
CC(=O)Oc1ccc(N2C(=O)C(Cl)=C(Nc3cccc(C(F)(F)F)c3)C2=O)cc1	84%	104%	95.1%	93	97.4%	96.3%	105%	87.8%	88.7%	101%
Oc1c(I)cc(I)cc1CNCc1ccccn1	26.8%	36.6%	75.6%	30.5	15.6%	39.5%	37.3%	19.6%	30.2%	48.6%
COC1/C=C/OC2(C)Oc3c(C)c(O)c4c(O)c(c(/C=N/Nc5ccc([N+](=O)[O-])cc5[N+](=O)[O-])c(O)c4c3C2=O)NC(=O)C(C)=C/C=C/C(C)C(O)C(C)C(O)C(C)C(OC(C)=O)C1C (stereo not given)	41.6%	-37.2% (active)	67%	38.6	-31.9% (active)	34.2%	29.7%	-41.3% (active)	-56.9% (active)	37.3%
CCCc1c(OC(=O)c2ccccc2)nc2[nH]c(=O)sc2c1C	98.3%	104%	88.9%	96	97.7%	97.2%	98%	88.8%	98.3%	104%
CCN1C(=S)N(c2ccccc2)C2NC(=S)N(/N=C/C=C/c3ccccc3OC)C21 (stereo not given)	12.9%	1.16% (active)	-1.02% (active)	31.3	3.1% (active)	30.1%	14.1%	25.7%	15.4%	47.8%
COc1ccc(Nc2nc(-c3cc(O)c(C)c(C)c3O)cs2)cc1	50.4%	105%	78.8%	102	70.2%	43.9%	82.3%	68.9%	61.5%	99.5%
CCC(C)(C)C(=O)O[C@H]1C[C@@H](C)C=C2C=C[C@H](C)[C@H](CC[C@@H]3CC(SCCN)CC(=O)O3)[C@H]21 (stereo not given in full)	100%	75%	95.5%	93	87.5%	44.3%	89.4%	84.3%	75.8%	102%
COc1cccc(/C=C2\COc3ccc(O)c(O)c3C2=O)c1	1.4% (active)	8.58% (active)	11.5%	35.4	3% (active)	-10.5% (active)	40.4%	-6.3% (active)	-82.3% (active)	32.1%
O=S(=O)(c1ccccc1)n1cc2c(c1)-c1nc(Nc3ncccn3)sc1CC2	68.7%	66.2%	-16% (active)	78.5	46.2%	65.5%	35.4%	63.6%	10.1%	73.9%
CCC(C)N(CCNc1cc(OC)cc2cccnc12)CC(C)C (stereo not given)	71.7%	73.7%	109%	94.3	99.4%	83.5%	103%	88.9%	76.9%	109%
COC(=O)[C@@H](CCCCNC(=O)[C@]12CCC(C)(C)C[C@@H]1C1=CC[C@@H]3[C@@]4(C)C/C(=C/c5ccco5)C(=O)C(C)(C)[C@@H]4CC[C@@]3(C)[C@]1(C)CC2)NC(=O)[C@]12CCC(C)(C)C[C@@H]1C1=CC[C@@H]3[C@@]4(C)C/C(=C/c5ccco5)C(=O)C(C)(C)[C@@H]4CC[C@@]3(C)[C@]1(C)CC2	103%	112%	106%	95.3	106%	90.3%	97.5%	97.8%	107%	107%
Clc1ccc2c(NC3CCC(N4CCOCC4)CC3)ccnc2c1 (stereo not given)	93.5%	84.7%	82.7%	79.3	81.1%	62.3%	53.4%	77.4%	68.6%	97.3%
Oc1c(I)cc(I)cc1CNCCN(Cc1ccccn1)Cc1ccccn1	-30.4% (active)	-37% (active)	-57.2% (active)	16.7	-29.1% (active)	-41% (active)	-97% (active)	-14.3% (active)	-64.2% (active)	-14% (active)
N#C/C(=C\c1c(-c2ccccc2)[nH]c2ccccc12)C(N)=O	56.4%	67.4%	32.5%	89.6	79.6%	69.8%	64.7%	58.9%	76.2%	97.6%
CC(C)c1ccc(-n2c(=S)[nH]c3sc4cc(O)ccc4c3c2=O)cc1	97.7%	113%	85.9%	90.4	103%	100%	98.6%	93.6%	96.9%	103%
CCCCNC(=O)Oc1ccc(/C(=C(/C)Cc2ccc(OC)cc2)c2ccc(OCCN(CC)CC)cc2)cc1	41%	6.03% (active)	69.1%	87.7	59%	62.1%	79.1%	84.7%	74.9%	82.8%
O=C(Nc1ccc(Oc2cccc(F)c2)c(Cl)c1)c1cccnc1	29.9%	12.7%	7.85% (active)	42.6	32.5%	24.6%	-24% (active)	31.2%	52.8%	54%
